Assay results reported in PubChem BioAssay (Tox21).
Records with an inconclusive call do not appear. A call without a number means that no potency is given here. The source made the active and inactive calls. The call rests on the fitted dose curve; in most records, active means well fitted cell-killing curve with a large enough effect in the repeat runs; inconclusive means weak or mixed curves, or effect the other way; inactive means flat fitted curve, though single readings scatter. Starred links: 1 amine or outer side, 2 acyl side, 3 side chain; linkers in the order of their positions; H or OH if unused. Positions of bridges follow the written chain, without caps; N, C: chain ends. Non-standard residues stand in square brackets, D forms with d. Residues, ends and D or L forms follow the SMILES beside them. Chains are numbered I, II in the order given. Actinocin(9to1) = Cc1c2oc3c(C)ccc(C(=O)[*:1])c3nc-2c(C(=O)[*:2])c(N)c1=O; NMeV = CN[C@H](C(=O)O)C(C)C; Sar = CNCC(=O)O
Potency means the concentration at half of the fitted maximal effect.

Experiment: qHTS assay to identify small molecule agonists of the TGF-beta/Smad signaling pathway - cell viability counter screen (AID 1346829); further: nearly all actives have a fitted effect of over 45% in size
Conditions: SBE-bla HEK293T viability, CellTiter-Glo luminescence, 5 h; series mostly up to 76.8 µM
From the text: National Center for Advancing Translational Sciences [NCATS]
NIH Chemical Genomics Center [NCGC]
U.S. Environmental Protection Agency [EPA]
National Institutes of Environmental Health Sciences [NIEHS]
National Toxicology Program [NTP]
U.S. Food and Drug Administration [FDA]
Transforming growth factor beta (TGF-beta) superfamily consists of a large number of structurally related dimeric proteins that act as hormones or local mediators in regulating a wide range of biological functions. This superfamily includes TGF-betas themselves, the bone morphogenetic proteins (BMPs) and the activins. These ligands induce oligomerization of serine/threonine receptor kinases and phosphorylate the cytoplasmic signaling molecules of Smad protein family. CellSensor SBE-bla HEK 293T cell line (Life Technologies, Carlsbad, CA), responsive to TGF-beta was used to screen Tox21 10K compound library for identification of agonists/antagonists of the Smad signaling pathway. This cell line contains a beta-lactamase reporter gene under control of the Smad binding element (SBE) stably integrated into HEK 293T cells. Also cytotoxicity of the compounds was tested in parallel by measuring the cell viability using CellTiter-Glo assay system in the same wells.
Tox21 Assay Protocol Summary:
SBE-bla HEK 293T cells were dispensed at 4,000/well in 6 uL of assay medium into black wall/clear-bottom 1536-well plates using a Multidrop Combi (ThermoFisher Scientific, Waltham, MA) dispenser. After the assay plates were incubated at 37 C and 5% CO2 for an overnight, 23 nL of compounds dissolved in DMSO, positive controls or DMSO only was transferred to the assay plate by a Pintool station (Kalypsys, San Diego, CA). The assay plates were incubated at 37 C and 5% CO2 for 5 hr. One uL of LiveBLAzer B/G FRET substrate (Life Technologies) was added using a Flying Reagent Dispenser (FRD, Aurora Discovery, San Diego, CA) and the plates were incubated at room temperature for 2 hr. Fluorescence intensity (405 nm excitation, 460 nm and 530 nm emissions) was measured using an Envision plate reader (PerkinElmer, Shelton, CT). For cytotoxicity read, 4 uL of CellTiter-Glo reagent (Promega Corporation, Madison, WI) was added to each well of the assay plates using FRD. After 30min incubation at room temperature, the luminescence intensity was measured using ViewLux plate reader (PerkinElmer).
For `CC(C)CCOCc1ccccc1`, the Potency was “inactive”.
With `CN1C(=O)c2ccc([N+](=O)[O-])cc2C1=O` the Potency was “inactive”.
With `O=C(O)CCc1ccccc1` the Potency was “inactive”.
With `COc1ccc(COC(C)=O)cc1` the Potency was “inactive”.
With `CC[C@H]1CN2CCc3cc(OC)c(OC)cc3[C@@H]2C[C@@H]1C[C@H]1NCCc2cc(OC)c(OC)cc21` the Potency was “inactive”.
With `NCCCCCC(=O)O` the Potency was “inactive”.
With `CC(N)=O` the Potency was “inactive”.
In the case of `Nc1nc2ccccc2[nH]1`, the Potency was “inactive”.
For `c1ccc2c(c1)CCCC2C1=NCCN1` (stereo not given), the Potency was “inactive”.
With `NC(=Nc1ccccc1)Nc1ccccc1` the Potency was “inactive”.
With `CC(=O)CC(=O)Nc1ccc2[nH]c(=O)[nH]c2c1` the Potency was “inactive”.
With `CCOc1ccccc1C(N)=O` the Potency was “inactive”.
In the case of `C=C(C)C1CC=C(C)C(OC(C)=O)C1` (stereo not given), the Potency was “inactive”.
For `CC1COC(=O)O1` (stereo not given), the Potency was “inactive”.
With `OCCOCCN1CCN(C(c2ccccc2)c2ccc(Cl)cc2)CC1` (stereo not given) the Potency was “inactive”.
In the case of `O=C(O)c1cccc(C(=O)O)c1`, the Potency was “inactive”.
In the case of `Oc1c(Cl)cc(Cl)cc1Sc1cc(Cl)cc(Cl)c1O`, the Potency was “inactive”.
For `CC(C)(C)NC(=O)[C@@H]1CN(Cc2cccnc2)CCN1C[C@@H](O)C[C@@H](Cc1ccccc1)C(=O)N[C@H]1c2ccccc2C[C@H]1O`, the Potency was “inactive”.
With `CC(C)(C)NCC(O)c1cc(O)cc(O)c1` (stereo not given) the Potency was “inactive”.
With `Oc1ccc(Cl)cc1Cc1cc(Cl)ccc1O` the Potency was “inactive”.
For `CCCCC/C=C/CC1CC(=O)OC1=O` (stereo not given), the Potency was “inactive”.
For `Clc1ccc2c(c1)C(N1CCNCC1)=Nc1ccccc1O2`, the Potency was “inactive”.
With `Cc1c2oc3c(C)ccc(C(=O)N[C@@H]4C(=O)N[C@H](C(C)C)C(=O)N5CCC[C@H]5C(=O)N(C)CC(=O)N(C)[C@@H](C(C)C)C(=O)O[C@@H]4C)c3nc-2c(C(=O)N[C@@H]2C(=O)N[C@H](C(C)C)C(=O)N3CCC[C@H]3C(=O)N(C)CC(=O)N(C)[C@@H](C(C)C)C(=O)O[C@@H]2C)c(N)c1=O` (I: T[dV]P[Sar][NMeV] / II: T[dV]P[Sar][NMeV]; ester I:1-I:C, II:1-II:C; linker I:N-II:N via Actinocin(9to1)) the Potency was “inactive”.
For `CC(C)(C)NCC(O)COc1ccccc1OCC1CCCO1` (stereo not given), the Potency was “inactive”.
For `CC(=O)OCCOCCOCCOC(C)=O`, the Potency was “inactive”.
With `CCC(C)(C)C(=O)O[C@H]1C[C@@H](C)C=C2C=C[C@H](C)[C@H](CC[C@@H]3C[C@@H](O)CC(=O)O3)[C@H]21` the Potency was “inactive”.
For `Cc1cc(C(C)(C)C)c(O)c(C(C)(C)C)c1`, the Potency was “inactive”.
For `O=C1OC2(c3ccc(O)cc3Oc3cc(O)ccc32)c2ccccc21`, the Potency was “inactive”.
With `COc1nc(C)nc(Cl)c1NC1=NCCN1` the Potency was “inactive”.
With `Nc1cc(S(=O)(=O)O)cc2cc(S(=O)(=O)O)cc(O)c12` the Potency was “inactive”.
With `Cc1ccnc2c1NC(=O)c1cccnc1N2C1CC1` the Potency was “inactive”.
For `CCN(CC)c1ccc2c(C)cc(=O)oc2c1`, the Potency was “inactive”.
In the case of `C/C=C/c1ccc(OCC)c(O)c1`, the Potency was “inactive”.
With `O=Nc1ccc(Nc2ccccc2)cc1` the Potency was “inactive”.
In the case of `COc1ccc(Cc2cnc(N)nc2N)cc1OC`, the Potency was “inactive”.
With `CCCNC(C)C(=O)Nc1ccccc1C` (stereo not given) the Potency was “inactive”.
With `c1ccc2cc3c(ccc4ccccc43)cc2c1` the Potency was “inactive”.
With `CO[Si](OC)(OC)c1ccccc1` the Potency was “inactive”.
In the case of `CCCCCCCCCCCCCC[P+](CCCC)(CCCC)CCCC`, the Potency was 54.9 µM (active).
In the case of `CCC(C)(Oc1ccc(C2(c3ccc(OC(C)(CC)C(=O)O)cc3)CCCCC2)cc1)C(=O)O` (stereo not given), the Potency was “inactive”.
